EP2 antag = inhibitors of human EP2 prostaglandin E2 receptor; C6 glioma cells expressing human EP2, cAMP TR-FRET; cells stimulated with saturating PGE2; inhibition, % at 25 µM; actives 0.52% (n = 260,000); AID 1422;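 active means percent inhibition above 40 after rounding to a whole number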;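 further: rat C6 glioma host cells with rolipram phosphodiesterase inhibitor present; the protocol text gives 20 µM as final concentration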
Hck-Nef inh = human Hck-Nef kinase inhibition; actives 0.68% (n = 220,000); inhibition, % at 20 µM; P08631; Recombinant Hck-YEEI plus Nef, Z-Lyte FRET kinase assay;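 active means Hck-Nef kinase inhibition above about 50%, limit read from the data; inactive means inhibition below that limit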;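 further: 0% = DMSO with Hck plus Nef and 100% = Hck alone without Nef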
EP2 mod = modulates human prostaglandin E2 receptor EP2 signaling. P43116. EP2-expressing cells, cAMP HTRF FRET, PGE2 co-stimulation. induction, % at 25 µM. actives 0.83% (n = 260,000);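 active means compounds whose cAMP rise, as percent of the full-agonist control response, exceeds 60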;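 further: rat C6 glioma line stably carrying human EP2 under a CMV promoter; the protocol text gives 20 µM as final concentration; 100% = response of wells given 1 µM PGE2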
p97 ATPase inh = inhibitors of human p97 ATPase; recombinant p97 ATPase, Kinase-Glo ATP luminescence, 3 h; inhibition, % at 8 µM; actives 0.42% (n = 220,000); AID 1481; in the data active means inhibition above about 15%;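 further: 0% = DMSO vehicle and 100% = wells lacking enzyme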
Target sequence (P55072 whole entry, looked up): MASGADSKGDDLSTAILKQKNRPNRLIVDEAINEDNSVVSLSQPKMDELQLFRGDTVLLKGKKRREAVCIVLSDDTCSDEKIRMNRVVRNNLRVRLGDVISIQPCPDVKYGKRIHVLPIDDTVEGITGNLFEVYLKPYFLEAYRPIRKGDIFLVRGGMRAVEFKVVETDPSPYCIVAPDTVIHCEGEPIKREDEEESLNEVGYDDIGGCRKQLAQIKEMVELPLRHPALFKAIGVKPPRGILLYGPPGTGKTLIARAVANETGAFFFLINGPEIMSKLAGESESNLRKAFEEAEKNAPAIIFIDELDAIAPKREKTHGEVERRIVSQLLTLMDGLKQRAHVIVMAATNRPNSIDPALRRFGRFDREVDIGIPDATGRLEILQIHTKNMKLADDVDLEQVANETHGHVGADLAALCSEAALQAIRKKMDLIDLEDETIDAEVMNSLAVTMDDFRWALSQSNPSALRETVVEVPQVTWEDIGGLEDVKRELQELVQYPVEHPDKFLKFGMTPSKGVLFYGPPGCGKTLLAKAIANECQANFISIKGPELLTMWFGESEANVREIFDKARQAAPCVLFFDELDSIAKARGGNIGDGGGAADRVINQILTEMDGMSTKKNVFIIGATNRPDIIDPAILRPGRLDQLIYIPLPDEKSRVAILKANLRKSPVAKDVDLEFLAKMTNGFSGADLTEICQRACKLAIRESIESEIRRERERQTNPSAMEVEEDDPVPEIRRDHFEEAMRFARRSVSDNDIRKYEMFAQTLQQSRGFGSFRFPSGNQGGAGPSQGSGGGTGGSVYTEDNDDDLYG
Arbovirus anti = blocks arbovirus infection; arbovirus infection cell-based antiviral screen; inhibition, % at 10 µM; actives 0.37% (n = 200,000); in the data active means inhibition above about 30%
EP2 confirm = EP2 receptor cAMP induction, counter-screens negative; shares compounds with EP2 mod; C6 glioma EP2 cells, cAMP HTRF induction; plus low (about EC15) PGE2 agonist; calls only at 20 µM (by protocol); actives 47% (n = 1,300); AID 1080;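 active means cAMP induction above 50% in the main assay while under 30% in all four parallel counter assays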;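 further: rat C6 glioma cells stably expressing human EP2 receptor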
* = called active by the depositor; i = inactive; . = no result shown; + = active, no number; ! = not confirmed by another sample. An excerpt weighted towards active compounds, which were near 2.4% of everything screened.

SMILES	EP2 antag	Hck-Nef inh	EP2 mod	p97 ATPase inh	Arbovirus anti	EP2 confirm
O=C(CSc1nnc(COc2ccccc2)n1-c1ccccc1)c1ccccc1	10.1	-0.5	50.5	-7.4	0.6	i
Cc1ccc(OCC(=O)Nc2ccccc2-c2ccccc2)cc1	-1.8	-0.1	60.1	-2.1	-5.9	.
Cc1cc(C)nc(SCC(=O)Nc2ccc(N(C)C)cc2)n1	9.5	.	32.8	.	.	.
COC(=O)C1CC(=O)N(c2ccc(F)cc2)C1 (stereo unspecified)	4.8	.	12.1	.	.	.
O=c1[nH]c2ccc(Br)cc2c(-c2ccccc2)c1N1CCOCC1	.	18.0	77.7*	-0.2	3.4	i
CS(=O)(=O)N(CC(=O)Nc1ccc2c(c1)OCO2)c1cc(Cl)ccc1Cl	17.5	.	-34.3	.	.	.
COc1cccc2[nH]c3c(N4CCCC(C)C4)ncnc3c12 (stereo unspecified)	6.1	3.0	93.8*	4.7	-0.9	+
CC(C)(C)c1ccc(C(=O)Nc2ccc(NC(=O)c3cccnc3)cc2)cc1	13.4	.	-11.9	.	.	.
COc1ccc2c(c1)OC1(CCN(CC(O)c3ccc(C)c(C)c3)CC1)CC2O (stereo unspecified)	8.0	.	-76.1	.	.	.
COc1ccc(-c2nc3c(c(=O)[nH]c(=O)n3Cc3ccccc3)n2Cc2ccccc2)cc1	4.0	0.4	74.3*	2.7	-25.7	+
O=C1/C(=C/c2cccnc2)SC(=NCc2ccccc2)N1Cc1ccccc1	1.4	24.9	66.4*	-4.6	-8.5	+
Cc1cccc(/C=N/Nc2cc(N3CCOCC3)nc(N3CCOCC3)n2)c1	4.5	0.5	79.5*	-5.2	-22.9	+
Cc1cc(SCC(=O)NCCC2=CCCCC2)nc2ccccc12	5.4	5.8	70.4*	-5.7	3.0	i
Oc1c(Cl)cc(Cl)cc1Sc1cc(Cl)cc(Cl)c1O	21.2	3.4	76.3*!	-13.3	-43.0	i
S=C(Nc1ccccc1Cl)N(Cc1ccccc1)Cc1ccccn1	2.8	-0.6	75.5*	-1.1	5.3	+
Cc1nc2c(s1)-c1ccccc1C2=O	8.1	.	-39.0	.	.	.
Cc1cccc(C(=O)Nc2cccc(OCC(=O)O)c2)c1	0.9	3.8	94.9*	-1.2	-0.3	+
Cc1oc(-c2ccccc2)cc1C(=O)Nc1cccc(/C=C\C(=O)O)c1	10.4	0.1	81.6*	-1.2	3.0	+
Cc1cccc(C)c1NC(=O)CSc1nnc(Cn2nnc(-c3ccccc3)n2)n1-c1ccccc1	2.9	-1.2	73.8*	-3.6	13.4	i
CCSc1nc2c(c(=O)[nH]c(=O)n2C)n1Cc1ccc(Cl)cc1	11.1	1.2	66.3*	0.8	7.0	i
CCc1ccc2[nH]c(=O)c(C(c3nnnn3CC3CCCO3)N3CCCc4ccccc43)cc2c1 (stereo unspecified)	2.7	-2.4	77.0*!	3.4	0.0	+
CCSc1nnc(-c2ccc(Cl)cc2)c2ccccc12	3.2	0.1	65.5*	4.3	-12.7	i
O=S(=O)(Nc1nccs1)c1ccc(Br)cc1	4.2	19.5	14.3	1.0	0.8	.
CCc1[nH]n2c(=O)c(Cl)c(C)nc2c1-c1cccs1	.	.	-26.9	.	.	.
CC1=NNC(c2ccccc2)=C(C#N)C1	4.4	.	-11.2	.	.	.
SMILES	EP2 antag	Hck-Nef inh	EP2 mod	p97 ATPase inh	Arbovirus anti	EP2 confirm
CCOc1ccc2[nH]c(=O)c(CN(CC3CCCO3)C(=S)NCC3CCCO3)cc2c1 (stereo unspecified)	27.0	.	17.5	.	.	.
CC1(C)C2CCC1(C)C(OC(=O)C[n+]1ccccc1)C2 (stereo unspecified)	7.7	20.0	0.5	5.4	.	.
COc1ccc([C@@H]2CN(C(=O)C3CCCC3)C[C@H]2C(=O)O)cc1	8.2	.	-13.2	.	.	.
Cc1cccc(C2NC(C(=O)O)CS2)c1 (stereo unspecified)	10.4	.	-43.4	.	.	.
Nc1nc(Cc2ccccc2)nc(Cc2ccccc2)c1-c1ccccc1	39.2	.	66.6*	.	.	i
COc1ccccc1NC(=O)COC(=O)/C=C/c1ccccc1[N+](=O)[O-]	4.8	1.6	-37.1	-1.4	0.4	.
Nc1[nH]n2c(=O)c3c(nc2c1N=Nc1ccccc1)CCCC3	8.1	0.8	90.3*	0.6	-14.7	+
CCOC(=O)C(Cc1ccccc1)(NC(C)=O)C(=O)OCC	7.6	5.7	84.8*	-0.6	0.1	i
COc1cccc2[nH]c3c(N4CC(C)CC(C)C4)ncnc3c12 (stereo unspecified)	.	1.2	90.0*	9.2	6.3	+
O=c1c2ccccc2c2ccccc2c(=O)n1Cc1ccco1	3.6	-13.9	83.5*	-0.3	-4.2	i
COc1ccc(S(=O)(=O)N2CCC(C(=O)N3CCC(Cc4ccccc4)CC3)CC2)cc1Cl	9.8	.	-88.8	.	.	.
O=C(Cc1ccccc1)Nc1ccccc1Sc1ccccc1	2.8	3.1	53.1	-0.3	0.2	.
CCCCC(=O)C1CCN(Cc2ccccc2)CC1	8.5	-0.5	105.9*	1.2	-1.6	i
COCCCN(C(=O)c1ccco1)c1nc(-c2cc(OC)ccc2OC)cs1	4.5	1.9	74.9*	4.4	-15.7	+
O=C(Nc1ccc(-n2cnnn2)cc1)C1COc2ccccc2O1 (stereo unspecified)	16.1	.	-48.3	.	.	.
CCCN1C[C@H](NC(=O)c2n[nH]c3c2CCCC3)[C@@H](c2ccc(OC)cc2)C1	2.6	.	-14.1	.	.	.
CCn1nnc(NC(=O)COc2ccccc2)n1	5.3	.	-12.5	.	.	.
Cc1ccc(CC(=O)N2CCC[C@@H]2Cn2nc(-c3cccs3)ccc2=O)cc1	6.3	.	-49.4	.	.	.
CCOC(=O)c1c(-c2ccc(C)cc2)csc1NC(=O)c1ccc(N2C(=O)CCC2=O)cc1	11.6	1.6	70.1*	2.9	-8.8	i
O=C(NCc1cccs1)C1CCN(S(=O)(=O)c2ccc(C(F)(F)F)cc2)CC1	13.2	.	-43.5	.	.	.
CC1(C)C2CCC1(C)C(OC(=O)CC(=O)O)C2 (stereo unspecified)	16.9	0.2	61.5*	4.0	-3.8	+
COc1cc(C)c(NC(c2ccccc2)c2ccccc2)cc1OC	3.5	14.7	66.6*	-1.2	-6.3	+
Cc1cc(SCCC(=O)O)nc2c(C)cccc12	12.1	1.1	82.1*	1.7	6.7	i
O=C(NCCc1ccccn1)c1cc(-c2ccc(Cl)c(Cl)c2Cl)nc2ccccc12	3.5	4.4	-2.6	-1.6	-8.9	.
Cc1cc(C)c(S(=O)(=O)O)c(C)n1	11.9	0.0	77.4*	2.7	3.3	i
C[C@H]1CC[C@@H](C(C)(C)O)CC2=C1CC[C@@H]2C	6.5	.	52.5	.	.	i

Source: PubChem (several laboratories)
